# PubChem BioAssay (NCATS)
# “And” between values parts separate entries of the source, which are not always exact repeats. Identical values can stand only once. Inconclusive results are not listed. Entries that show only a call come without a potency. The source made the active and inactive calls. The call rests on the fitted dose curve; in most records, active means well fitted inhibition curve with a large enough effect; inconclusive means small, poorly fitted or top-dose-only effect; inactive means flat fitted curve, though single readings scatter.
# System: MKL-1
# Experiment: qHTS assay to identify novel small-molecules to repurpose for Merkel cell carcinoma treatment (AID 1296009); further: nearly all actives have a fitted effect of over 60% in size
# Settings: MCC and control cell lines, CellTiter-Glo viability, 72 h; series mostly up to 46 µM
# Procedure, shortened: (§1)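 Dose-response viability screen; 72 hr exposure at 37 degree celsius; CellTiter-Glo added, 10 min room temperature, luminescence read; RLUs scaled between no-cell and DMSO wells.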
# Potency means the concentration at half of the fitted maximal effect.
row,SMILES,Potency
1,C[C@H](Cn1cnc2c(N)ncnc21)OCP(=O)(O)O,inactive
2,N[C@@H](Cc1cc(I)c(Oc2cc(I)c(O)c(I)c2)c(I)c1)C(=O)O,inactive
3,COc1ccccc1N1CCN(CCN(C(=O)C2CCCCC2)c2ccccn2)CC1,inactive
4,CNC[C@H](O)c1ccc(O)c(O)c1,inactive
5,Nc1ncn([C@H]2C[C@H](O)[C@@H](CO)O2)c(=O)n1,inactive
6,Cc1cc(=O)oc2cc(O)ccc12,inactive
7,O=C(NOCC1CC1)c1ccc(F)c(F)c1Nc1ccc(I)cc1Cl,18.8 µM (active) and 20.9 µM (active)
8,Nc1ccc(S(N)(=O)=O)cc1,inactive
9,C[C@@H](N)C1CCC(C(=O)Nc2ccncc2)CC1 (some centres not stated),inactive
10,COc1cc(OC)c(C(=O)CCCN2CCCC2)c(OC)c1,inactive
11,Cc1nc(Nc2ncc(C(=O)Nc3c(C)cccc3Cl)s2)cc(N2CCN(CCO)CC2)n1,inactive
12,CN1CCC(=C2c3ccccc3CCc3sccc32)CC1,inactive
13,CCN(CC)CCOc1ccc(Cc2ccccc2)cc1,inactive
14,CCOC(=O)c1c(C)n(C)c2ccc(O)cc12,inactive
15,Cc1cc(=O)c2c(O)c3c(O)cc(=O)c4c3c3c(cc(O)c1c23)C(C)(C)C=4O,inactive
16,Nc1ccn([C@@H]2O[C@H](CO)[C@@H](O)C2O)c(=O)n1 (some centres not stated),inactive
17,O=C(O)c1cccnc1Nc1cccc(C(F)(F)F)c1,inactive
18,CCC(C)(Oc1ccc(C2(c3ccc(OC(C)(CC)C(=O)O)cc3)CCCCC2)cc1)C(=O)O (configuration not stated),inactive
19,CC1Cc2ccccc2N1NC(=O)c1ccc(Cl)c(S(N)(=O)=O)c1 (configuration not stated),inactive

row,SMILES,Potency
1,CCOc1cc(CC(=O)N[C@@H](CC(C)C)c2ccccc2N2CCCCC2)ccc1C(=O)O,inactive
2,Cc1ccc(C(=O)c2cc(O)c(O)c([N+](=O)[O-])c2)cc1,inactive
3,Cc1nccn1CC1CCc2c(c3ccccc3n2C)C1=O (configuration not stated),inactive
4,CC(S)C(=O)NCC(=O)O (configuration not stated),inactive
5,COCCCOc1ccnc(CS(=O)c2nc3ccccc3[nH]2)c1C (configuration not stated),inactive
6,CC(C)c1ccc2oc3nc(N)c(C(=O)O)cc3c(=O)c2c1,inactive
7,COc1cc2c(cc1OC)C1CC(=O)C(CC(C)C)CN1CC2 (configuration not stated),inactive
8,CNC[C@@H](O)[C@@H](O)[C@H](O)[C@H](O)CO,inactive
9,Cc1ccc(Nc2nccc(N(C)c3ccc4c(C)n(C)nc4c3)n2)cc1S(N)(=O)=O,inactive
10,O=C(NCCO[N+](=O)[O-])c1cccnc1,inactive
11,CC1(C)NC(=O)N(c2ccc([N+](=O)[O-])c(C(F)(F)F)c2)C1=O,inactive
12,Clc1ccc2c(N3CCN(CCCN4CCN(c5ccnc6cc(Cl)ccc56)CC4)CC3)ccnc2c1,inactive
13,Oc1ccc(OCc2ccccc2)cc1,inactive
14,Cc1ccc(NC(=O)c2ccc(CN3CCN(C)CC3)cc2)cc1Nc1nccc(-c2cccnc2)n1,inactive
15,NC(=O)Cc1cccc(C(=O)c2ccccc2)c1N,inactive
16,c1cnc2cc3c(cc2n1)C1CNCC3C1,inactive
17,c1ccc2[nH]c(-c3cscn3)nc2c1,inactive
18,OC(CN1CCN(c2cccc(Cl)c2)CC1)C(c1ccccc1)c1ccccc1 (configuration not stated),inactive
19,Nc1nc(OCc2ccccc2)c2[nH]cnc2n1,inactive

# System: MKL-2
# Experiment: as above
# Settings: MCC and control cell lines, CellTiter-Glo viability, 72 h; series mostly up to 46 µM
# Procedure, shortened: as §1
row,SMILES,Potency
1,C[C@H](Cn1cnc2c(N)ncnc21)OCP(=O)(O)O,inactive
2,N[C@@H](Cc1cc(I)c(Oc2cc(I)c(O)c(I)c2)c(I)c1)C(=O)O,inactive
3,COc1ccccc1N1CCN(CCN(C(=O)C2CCCCC2)c2ccccn2)CC1,inactive
4,CNC[C@H](O)c1ccc(O)c(O)c1,inactive
5,Nc1ncn([C@H]2C[C@H](O)[C@@H](CO)O2)c(=O)n1,inactive
6,Cc1cc(=O)oc2cc(O)ccc12,inactive
7,Nc1ccc(S(N)(=O)=O)cc1,inactive
8,C[C@@H](N)C1CCC(C(=O)Nc2ccncc2)CC1 (some centres not stated),inactive
9,COc1cc(OC)c(C(=O)CCCN2CCCC2)c(OC)c1,inactive
10,Cc1nc(Nc2ncc(C(=O)Nc3c(C)cccc3Cl)s2)cc(N2CCN(CCO)CC2)n1,inactive
11,CCN(CC)CCOc1ccc(Cc2ccccc2)cc1,inactive
12,CCOC(=O)c1c(C)n(C)c2ccc(O)cc12,inactive
13,Cc1cc(=O)c2c(O)c3c(O)cc(=O)c4c3c3c(cc(O)c1c23)C(C)(C)C=4O,inactive
14,Nc1ccn([C@@H]2O[C@H](CO)[C@@H](O)C2O)c(=O)n1 (some centres not stated),inactive
15,O=C(O)c1cccnc1Nc1cccc(C(F)(F)F)c1,inactive
16,CCC(C)(Oc1ccc(C2(c3ccc(OC(C)(CC)C(=O)O)cc3)CCCCC2)cc1)C(=O)O (configuration not stated),inactive
17,CC1Cc2ccccc2N1NC(=O)c1ccc(Cl)c(S(N)(=O)=O)c1 (configuration not stated),inactive

row,SMILES,Potency
1,CCOc1cc(CC(=O)N[C@@H](CC(C)C)c2ccccc2N2CCCCC2)ccc1C(=O)O,inactive
2,Cc1nccn1CC1CCc2c(c3ccccc3n2C)C1=O (configuration not stated),inactive
3,CC(S)C(=O)NCC(=O)O (configuration not stated),inactive
4,COCCCOc1ccnc(CS(=O)c2nc3ccccc3[nH]2)c1C (configuration not stated),inactive
5,CC(C)c1ccc2oc3nc(N)c(C(=O)O)cc3c(=O)c2c1,inactive
6,COc1cc2c(cc1OC)C1CC(=O)C(CC(C)C)CN1CC2 (configuration not stated),inactive
7,CNC[C@@H](O)[C@@H](O)[C@H](O)[C@H](O)CO,inactive
8,Cc1ccc(Nc2nccc(N(C)c3ccc4c(C)n(C)nc4c3)n2)cc1S(N)(=O)=O,inactive
9,O=C(NCCO[N+](=O)[O-])c1cccnc1,inactive
10,CC1(C)NC(=O)N(c2ccc([N+](=O)[O-])c(C(F)(F)F)c2)C1=O,inactive
11,Clc1ccc2c(N3CCN(CCCN4CCN(c5ccnc6cc(Cl)ccc56)CC4)CC3)ccnc2c1,inactive
12,Oc1ccc(OCc2ccccc2)cc1,inactive
13,Cc1ccc(NC(=O)c2ccc(CN3CCN(C)CC3)cc2)cc1Nc1nccc(-c2cccnc2)n1,inactive
14,NC(=O)Cc1cccc(C(=O)c2ccccc2)c1N,inactive
15,c1cnc2cc3c(cc2n1)C1CNCC3C1,inactive
16,c1ccc2[nH]c(-c3cscn3)nc2c1,inactive
17,Nc1nc(OCc2ccccc2)c2[nH]cnc2n1,inactive
